Screening data deposited in PubChem BioAssay by National Center for Advancing Translational Sciences (NCATS).
Eya2 phos inh: inhibitors of human Eya2 phosphatase activity | O00167 | recombinant Eya2, OMFP fluorescence dephosphorylation (OMFP is methylfluorescein phosphate) | 330,000 tested, 0.006% active | Potency, µM (highest dose often 76.9 µM), for the others: at the highest dose activity, negative = inhibition, actives largely listed as inhibitors; note: % is set by controls: 0 for no effect and ±100 for the full control effect
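Eya2 (0.2 uM) preincubated 10 min at ambient with compound, then OMFP substrate added at 50 uM; 10 min reaction in 50 mM HEPES pH 7.5, 50 mM NaCl, 5 uM MgCl2, 0.05% BSA, 1 mM DTT. Fluorescence read at Ex 485/Em 525 nm.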
TSG101-PTAP inh: blocks PTAP/TSG101 interaction to inhibit HIV-1 budding | Q99816 | 340,000 tested, under 10 active | Potency, µM (top dose mostly 115 µM), for the others: at the highest dose activity change, negative = inhibition, usual class: inhibitors | Fluorescence polarization, FITC-PTAP peptide / Tsg101 binding | AID 493005; active = well fitted inhibition curve with a large enough effect in the main read-out, with a control signal flat, not every such curve was filed as active; inconclusive = small, poorly fitted or top-dose-only effect, or effect the other way, or a change in a side signal; inactive = no such curve, though single readings can be large or run the other way; note: % of control where 0% means no effect
Target sequence (Q99816 whole entry, looked up): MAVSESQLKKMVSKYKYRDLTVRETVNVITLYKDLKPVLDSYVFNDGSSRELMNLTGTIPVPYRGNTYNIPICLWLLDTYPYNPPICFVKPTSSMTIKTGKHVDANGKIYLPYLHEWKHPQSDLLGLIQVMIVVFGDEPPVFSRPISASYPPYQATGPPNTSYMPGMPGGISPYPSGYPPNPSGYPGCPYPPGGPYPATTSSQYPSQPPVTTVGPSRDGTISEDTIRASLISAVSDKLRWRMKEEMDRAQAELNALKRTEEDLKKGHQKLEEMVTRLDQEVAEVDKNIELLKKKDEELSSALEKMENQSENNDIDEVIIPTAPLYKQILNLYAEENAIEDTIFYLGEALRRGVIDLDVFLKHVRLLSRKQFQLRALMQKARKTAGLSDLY
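Steps: Tsg101 binding domain dispensed (10 uM final), compounds pinned in DMSO, FITC-labeled PTAP-motif peptide added (50 nM final); after 20 min binding at room temperature, polarization measured.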
ALOX12 inh: blocks human arachidonate 12S-lipoxygenase | P18054 | purified 12hLO, xylenol orange hydroperoxide absorbance | Potency, µM (top dose mostly 108 µM), without a hit: top-dose activity change, negative = inhibition, actives largely listed as inhibitors | 580,000 tested, 1.1% active | AID 1671190; note: % is set by controls: 0 for no effect and ±100 for the full control effect
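Purified human 12hLO (150 nM final) in 25 mM Hepes, 0.01% Triton X-100, pH 7.0 was preincubated 15 min at room temperature with compound. Then 40 uM arachidonic acid was added, 30 min. Hydroperoxide was read by Fe-XO absorbance ratio 573/405 nm.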
USP2a inh: blocks human ubiquitin-specific protease USP2a | USP2 core, Ub-CHOP2 coupled fluorogenic reporter, 485/531 | AID 463254 | Potency, µM (doses to about 38.3 µM), for the others: at the highest dose activity change, negative = inhibition, actives largely listed as inhibitors | O75604 | 330,000 tested, 0.01% active;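 note: plate controls were DMSO wells for no effect and full inhibition by NEM control for full effect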
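Cell-free coupled assay: 10nM USP2 core preincubated 30min RT with compound in Tris-HCl pH 8.0/CaCl2/CHAPS buffer, then 25nM Ub-CHOP2 and 25nM reporter substrate; fluorescence (Ex 485/Em 531) read after 60min RT, normalized to NEM inhibition, concentration-response curves fitted.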
Active calls of the source: *; ! = not active in a repeat; [ ] = dose if it differs, or a comment. Only some compounds are listed: those with a hit (about 1.1% of all), similar ones and a draw of the others. Unless noted, calls come from the whole dose curve; as a rule, active = well fitted curve in the direction sought with a large enough effect; inconclusive = small, poorly fitted or top-dose-only effect, or another doubt; inactive = no such curve, though single readings can be large; an effect the other way counts as inactive or inconclusive. Potency is the fitted concentration of half-maximal effect.

Screening CCC(CO)Oc1cc(NC(=O)c2ccccc2F)c2ncn(C(C)C)c2c1 (stereo unspecified) returned Eya2 phos inh inconclusive, TSG101-PTAP inh -2%, ALOX12 inh 28µM* and USP2a inh -11%.
Screening Cc1ccc(CN(C)CC(=O)N(C)c2c(N)n(Cc3ccccc3)c(=O)[nH]c2=O)cc1 returned ALOX12 inh 72%.
For C#CCNC(=O)[C@@H]1Cc2cn(Cc3cccnc3)c3cccc(c23)[C@H](CC(C)C)N1 the results were ALOX12 inh 106%[176 µM].
For Cn1c(=O)cc(C(=O)NC2CCCc3c2[nH]c2ccccc32)c2ccccc21 (stereo unspecified) the results were ALOX12 inh 40µM*.
Screening O=C1CC2(CCN(CC3CCCC3)C2)Nc2ccccc2N1 (stereo unspecified) returned ALOX12 inh 0%[6.33 µM].
CCCCNc1nc(-c2c(N)n(CCC)c(=O)n(C)c2=O)cs1 was read as ALOX12 inh -46%.
Screening COc1ccc(-n2nc3n(c2=O)CCN(Cc2ccsc2)C3)cc1 returned ALOX12 inh 14%[6.33 µM].
Screening O=C(Nc1nnc(COc2ccc(Cl)cc2)s1)c1ccco1 returned Eya2 phos inh 0%, TSG101-PTAP inh -1%, ALOX12 inh 45µM* and USP2a inh 0%.
For FC(F)(F)c1ccccc1-c1cncnc1NCCN1CCOCC1 the results were ALOX12 inh 18µM*.
For CCN1CCN(C(=O)/C=C/c2ccc(C(C)C)cc2)CC1 the results were TSG101-PTAP inh -1% and ALOX12 inh 0%.
For Cc1onc(-c2ccccc2)c1C(=O)NC(=S)NNC(=O)c1cc(-c2ccc(F)cc2)n[nH]1 the results were Eya2 phos inh -5%, TSG101-PTAP inh -2%, ALOX12 inh 45µM* and USP2a inh 2%.
COCCc1noc([C@@H]2CN(Cc3ccc(C(C)C)cc3)C[C@H]2CO)n1 was read as ALOX12 inh 36%.
For O=C1NCCOCCCN(S(=O)(=O)c2cccc(F)c2)[C@H]2CCC[C@@H]12 the results were ALOX12 inh 12%.
For CC(C)CC1=C/C(=C/c2ccc(-c3ccccc3)o2)C(=O)O1 the results were Eya2 phos inh 7%, TSG101-PTAP inh -1%, ALOX12 inh 13µM* and USP2a inh -13%.
Screening COc1cccc(C(=O)NCCN2CCN(c3ccccc3)CC2)c1 returned Eya2 phos inh -9%, TSG101-PTAP inh 2%, ALOX12 inh 16µM* and USP2a inh -2%.
`Cc1cccc(CN2CCCC(O)(CNCc3ncccc3C)C2=O)c1` (stereo unspecified) gave ALOX12 inh 89%.
For Cc1ccc(C(=O)Nc2ccc(CN3CCN(C)CC3)c(C(F)(F)F)c2)cc1C#Cc1cnc2cccnn12 the results were ALOX12 inh 0.34µM*.
Screening COc1ccccc1CNC[C@H]1Cn2cc(-c3ccc(C)cc3)nc2CO1 returned ALOX12 inh 26%[176 µM].
O=C1c2ccccc2C(=O)c2c1ccc(O)c2O was read as TSG101-PTAP inh inconclusive and ALOX12 inh 2.3µM*!.
Cc1ccc(SSc2cc(C)ccc2N)c(N)c1 was read as Eya2 phos inh 22%, TSG101-PTAP inh -2%, ALOX12 inh 10µM* and USP2a inh 3%.
Screening COc1ccc(C)cc1-n1c(-c2ccncc2)n[nH]c1=S returned Eya2 phos inh 2%, TSG101-PTAP inh -4%, ALOX12 inh -9% and USP2a inh 0%.
Screening O=C(CSC1CCCCC1)c1ccccc1Br returned ALOX12 inh 35µM*.
`COc1cc(C)ccc1C(C)C` gave ALOX12 inh -6%[176 µM].
O=C(NCC1Cn2cccc2CN1Cc1ccccc1)c1ccc2cc[nH]c2c1 (stereo unspecified) was read as ALOX12 inh 192%.
Screening COc1ccc(Oc2coc3cc(OCc4ccccc4F)ccc3c2=O)cc1 returned ALOX12 inh 3%.
`COC1CCOC2(CCN(C(=O)c3cc(-c4ccc(F)cc4)n[nH]3)CC2)C1` (stereo unspecified) gave ALOX12 inh -12%.
For COc1ccc(CNC(=O)C[C@@H]2CCNC[C@@H]2Cc2cc(-c3ccc(C(C)(C)C)cc3)on2)cc1 the results were ALOX12 inh 18µM*.
Screening O=[N+]([O-])c1cc(S(=O)(=O)Nc2ccccc2)ccc1N1CCN(c2ccc(O)cc2)CC1 returned Eya2 phos inh -2%, TSG101-PTAP inh 2%, ALOX12 inh 25µM* and USP2a inh -1%.
`COc1cc(CNCc2cccc3ccccc23)cc(OC)c1` gave Eya2 phos inh 10%, TSG101-PTAP inh -1%, ALOX12 inh 0.71µM* and USP2a inh -1%.
Screening Cc1ccc(C2=[N+]([O-])C(C)(C)N(O)C2C)cc1 (stereo unspecified) returned ALOX12 inh 3%.
Screening COc1ccc2c(c1)C(C)=CC(C)(C)N2C(=O)Nc1cccc(Cl)c1 returned ALOX12 inh 40µM*.
